Where “and” joins values, the source holds several entries; their conditions need not be identical. Equal values may be shown once. Hit rate of the full screen: of about 5,500 compounds, about 2,000 (36%) were called active. Not shown: some 18% with an inconclusive outcome. Cut-off read from the data, not from the text of the source: active = normalized growth mostly below about 0.91 (no sharp cut-off); inconclusive = no clear call, values can overlap the other calls; inactive = mostly above about 0.92. The list shows a part of the results.
Assay: chemical genetic growth profiling, strain panel (AID 1159580);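 note: tested at 20 µM; growth read once vehicle control cultures reached saturation at 30 °C; 1 = growth at the plate median or of vehicle wells; lower values mean less growth of the strain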
Conditions: S. cerevisiae deletion strains, growth OD

Measured: normalized growth

CC1OC(O[C@H]2/C=C/C=C/C=C/C=C/C=C/C=C/C=C/[C@H](C)[C@@H](O)[C@@H](C)[C@H](C)OC(=O)CC(O)CC(O)CCC(O)C(O)CC(O)C[C@]3(O)C[C@H](O)C(C(=O)O)C(C2)O3)C(O)[C@H](N)C1O (stereo partly drawn)
active: locus YAL021C, strain ccr4, stronger effect = lower value 0.0628 | locus YAL026C, strain drs2, stronger effect = lower value 0.059 | locus YBR171W, strain sec66, stronger effect = lower value 0.0768 | locus YCR088W, strain abp1, stronger effect = lower value 0.0609 | locus YDL005C, strain med2, stronger effect = lower value 0.0884 | locus YDR001C, strain nth1, stronger effect = lower value 0.0792 | locus YDR069C, strain doa4, stronger effect = lower value 0.0722 | locus YDR137W, strain rgp1, stronger effect = lower value 0.252 | locus YDR159W, strain sac3, stronger effect = lower value 0.696 | locus YDR195W, strain ref2 0.132 | locus YDR334W, strain swr1, stronger effect = lower value 0.115 | locus YDR335W, strain msn5, stronger effect = lower value 0.508 | locus YDR392W, strain spt3, stronger effect = lower value 0.07 | locus YEL003W, strain gim4, stronger effect = lower value 0.0549 | locus YEL037C, strain rad23, stronger effect = lower value 0.193 | locus YEL061C, strain CIN8 (second series), stronger effect = lower value 0.064 | locus YER016W, strain bim1, stronger effect = lower value 0.819 | locus YER111C, strain swi4, stronger effect = lower value 0.0759 | locus YER155C, strain BEM2 (second series), stronger effect = lower value 0.778 | locus YFR010W, strain ubp6, stronger effect = lower value 0.065 | locus YGL086W, strain mad1, stronger effect = lower value 1.07 [resistant] | locus YGL227W, strain vid30, stronger effect = lower value 0.0641 | locus YGL240W, strain doc1, stronger effect = lower value 0.856 | locus YGL253W, strain hxk2, stronger effect = lower value 0.0796 | locus YHR013C, strain ard1, stronger effect = lower value 1.38 [resistant] | locus YHR079C, strain IRE1, stronger effect = lower value 0.111 | locus YHR142W, strain chs7, stronger effect = lower value 0.843 | locus YJL092W, strain hpr5, stronger effect = lower value 0.0636 | locus YJL115W, strain asf1, stronger effect = lower value 0.893 | locus YJL129C, strain trk1, stronger effect = lower value 0.0757 | locus YKR026C, strain gcn3, stronger effect = lower value 0.0616 | locus YLL001W, strain dnm1, stronger effect = lower value 0.0851 | locus YLL026W, stronger effect = lower value 0.0668 | locus YLL041C, strain sdh2, stronger effect = lower value 0.0791 | locus YLR027C, strain aat2, stronger effect = lower value 0.0727 | locus YLR113W, strain HOG1, stronger effect = lower value 0.125 | locus YLR221C, strain rsa3, stronger effect = lower value 0.342 | locus YLR342W, strain FKS1, stronger effect = lower value 0.807 | locus YLR357W, strain rsc2, stronger effect = lower value 0.123 | locus YLR370C, strain arc18, stronger effect = lower value 0.112 | locus YLR384C, strain iki3, stronger effect = lower value 0.754 | locus YML120C, strain ndi1, stronger effect = lower value 0.0569 | locus YMR058W, strain fet3, stronger effect = lower value 0.0612 | locus YMR125W, strain sto1, stronger effect = lower value 0.0674 | locus YMR129W, stronger effect = lower value 0.0583 | locus YMR205C, strain PFK2, stronger effect = lower value 0.105 | locus YMR231W, strain pep5, stronger effect = lower value 0.881 | locus YNL071W, strain lat1, stronger effect = lower value 0.252 | locus YNL248C, strain rpa49, stronger effect = lower value 0.0699 | locus YNL322C, strain KRE1 (second series), stronger effect = lower value 0.092 | locus YOR001W, strain rrp6, stronger effect = lower value 0.0632 | locus YOR080W, strain dia2, stronger effect = lower value 0.389 | locus YOR231W, strain MKK1, stronger effect = lower value 0.109 | locus YOR290C, strain snf2, stronger effect = lower value 0.0611 | locus YPL078C, strain atp4, stronger effect = lower value 0.157 | locus YPL106C, strain sse1, stronger effect = lower value 0.319 | locus YPL240C, strain hsp82, stronger effect = lower value 0.108 | locus YPL256C, strain CLN2, stronger effect = lower value 0.122
inactive: locus YAL030W, strain snc1, stronger effect = lower value 0.995 | locus YBL061C, strain skt5, stronger effect = lower value 1 | locus YBR009C, strain hhf1, stronger effect = lower value 0.987 | locus YBR021W, strain FUR4, stronger effect = lower value 1.02 | locus YBR023C, strain chs3, stronger effect = lower value 0.957 | locus YBR229C, strain ROT2, stronger effect = lower value 0.996 | locus YBR231C, strain swc5, stronger effect = lower value 0.912 | locus YBR279W, strain paf1, stronger effect = lower value 0.984 | locus YCL011C, strain gbp2, stronger effect = lower value 1 | locus YCL016C, strain dcc1, stronger effect = lower value 0.996 | locus YCL029C, strain bik1, stronger effect = lower value 1.02 | locus YCL069W, strain vba3, stronger effect = lower value 0.977 | locus YDL035C, strain GPR1, stronger effect = lower value 1 | locus YDL040C, strain nat1, stronger effect = lower value 1.01 | locus YDL074C, strain BRE1, stronger effect = lower value 1.03 | locus YDL101C, strain DUN1, stronger effect = lower value 1 | locus YDL134C, strain PPH21, stronger effect = lower value 0.986 | locus YDL185W, strain tfp1, stronger effect = lower value 1.04 | locus YDL192W, strain arf1, stronger effect = lower value 1.01 | locus YDR101C, strain arx1, stronger effect = lower value 1.06 | locus YDR162C, strain NBP2, stronger effect = lower value 0.974 | locus YDR297W, strain sur2, stronger effect = lower value 0.981 | locus YDR318W, strain mcm21, stronger effect = lower value 0.999 | locus YDR388W, stronger effect = lower value 1.02 | locus YDR502C, strain sam2, stronger effect = lower value 1.01 | locus YEL061C, strain CIN8, stronger effect = lower value 1.01 | locus YER015W, strain faa2, stronger effect = lower value 1 | locus YER110C, stronger effect = lower value 1.01 | locus YER155C, strain BEM2, stronger effect = lower value 1 | locus YER167W, strain BCK2, stronger effect = lower value 1.01 | locus YGL078C, strain dbp3, stronger effect = lower value 1 | locus YGL167C, strain pmr1, stronger effect = lower value 1.05 | locus YGL173C, strain kem1, stronger effect = lower value 0.982 | locus YGL248W, strain PDE1, stronger effect = lower value 0.964 | locus YGR135W, strain pre9, stronger effect = lower value 0.997 | locus YGR229C, strain SMI1, stronger effect = lower value 0.904 | locus YGR252W, strain gcn5, stronger effect = lower value 0.952 | locus YHR027C, strain rpn1, stronger effect = lower value 0.991 | locus YHR079C, strain IRE1 (second series), stronger effect = lower value 1.01 | locus YHR094C, strain hxt1, stronger effect = lower value 1.01 | locus YHR129C, strain ARP1, stronger effect = lower value 1.01 | locus YHR200W, strain rpn10, stronger effect = lower value 1.02 | locus YIL066C, strain RNR3, stronger effect = lower value 0.996 | locus YIL073C, strain SPO22, stronger effect = lower value 1.11 | locus YIL125W, strain kgd1, stronger effect = lower value 1.01 | locus YIR030C, strain dcg1, stronger effect = lower value 1.01 | locus YJL095W, strain BCK1 (second series), stronger effect = lower value 1 | locus YJL134W, strain LCB3, stronger effect = lower value 1.01 | locus YJL154C, strain vps35, stronger effect = lower value 0.987 | locus YJL164C, strain tpk1, stronger effect = lower value 0.996 | locus YJL166W, strain qcr8, stronger effect = lower value 0.987 | locus YJL168C, strain set2, stronger effect = lower value 1.01 | locus YJL187C, strain SWE1 (second series), stronger effect = lower value 0.99 | locus YJR043C, strain POL32, stronger effect = lower value 0.95 | locus YJR066W, strain TOR1, stronger effect = lower value 1.01 | locus YJR075W, strain HOC1, stronger effect = lower value 1.03 | locus YKL009W, strain mrt4, stronger effect = lower value 0.963 | locus YKL068W, stronger effect = lower value 0.997 | locus YKL085W, strain MDH1 (second series), stronger effect = lower value 1 | locus YKL085W, strain MDH1, stronger effect = lower value 1 | locus YKL160W, strain elf1, stronger effect = lower value 0.975 | locus YKR001C, strain vps1, stronger effect = lower value 1.04 | locus YKR091W, strain srl3, stronger effect = lower value 1.01 | locus YLR039C, strain RIC1, stronger effect = lower value 1.07 | locus YLR058C, strain SHM2, stronger effect = lower value 0.984 | locus YLR102C, strain apc9, stronger effect = lower value 1.02 | locus YLR258W, strain gsy2, stronger effect = lower value 0.981 | locus YLR262C, strain YPT6 (second series), stronger effect = lower value 0.936 | locus YLR262C, strain YPT6, stronger effect = lower value 1.07 | locus YLR268W, strain sec22, stronger effect = lower value 1.06 | locus YLR320W, strain mms22, stronger effect = lower value 0.917 | locus YLR330W, strain CHS5, stronger effect = lower value 1.02 | locus YLR342W, strain FKS1 (second series), stronger effect = lower value 1.04 | locus YLR371W, strain rom2, stronger effect = lower value 1.03 | locus YLR418C, strain cdc73, stronger effect = lower value 0.973 | locus YML016C, strain PPZ1, stronger effect = lower value 0.986 | locus YML032C, strain rad52, stronger effect = lower value 0.996 | locus YML124C, strain tub3, stronger effect = lower value 1.01 | locus YMR078C, strain ctf18, stronger effect = lower value 1.02 | locus YMR223W, strain ubp8, stronger effect = lower value 0.992 | locus YMR263W, strain SAP30, stronger effect = lower value 1 | locus YMR307W, strain GAS1, stronger effect = lower value 0.768 | locus YNL067W, strain RPL9B, stronger effect = lower value 0.982 | locus YNL153C, strain GIM3, stronger effect = lower value 0.994 | locus YNL183C, strain NPR1, stronger effect = lower value 0.994 | locus YNL209W, strain ssb2, stronger effect = lower value 0.993 | locus YNL233W, strain BNI4, stronger effect = lower value 0.982 | locus YNL250W, strain rad50, stronger effect = lower value 1 | locus YNL271C, strain bni1, stronger effect = lower value 1.01 | locus YNL298W, strain CLA4, stronger effect = lower value 1.01 | locus YNL307C, strain MCK1, stronger effect = lower value 1.03 | locus YNR049C, strain mso1, stronger effect = lower value 0.991 | locus YNR052C, strain pop2, stronger effect = lower value 0.983 | locus YOL012C, strain htz1 0.984 | locus YOL147C, strain pex11, stronger effect = lower value 1.01 | locus YOR061W, strain CKA2, stronger effect = lower value 1.01 | locus YOR069W, strain VPS5, stronger effect = lower value 0.994 | locus YOR070C, strain gyp1, stronger effect = lower value 0.971 | locus YOR083W, strain WHI5, stronger effect = lower value 0.956 | locus YOR106W, strain vam3, stronger effect = lower value 0.983 | locus YOR136W, strain idh2, stronger effect = lower value 1.02 | locus YOR144C, strain elg1, stronger effect = lower value 1.01 | locus YOR184W, strain ser1, stronger effect = lower value 1 | locus YOR265W, strain rbl2, stronger effect = lower value 0.987 | locus YOR270C, strain vph1, stronger effect = lower value 0.792 | locus YOR316C, strain cot1, stronger effect = lower value 1.02 | locus YPL051W, strain arl3, stronger effect = lower value 1 | locus YPL241C, strain CIN2, stronger effect = lower value 1.01 | locus YPR119W, strain clb2, stronger effect = lower value 1.01 | locus YPR141C, strain kar3, stronger effect = lower value 1.01 | locus YPR163C, strain tif3, stronger effect = lower value 1.03 | locus YPR167C, strain met16, stronger effect = lower value 1.03 | strain wtn01, stronger effect = lower value 1.07
1.01 (inactive) and 0.099 (active): locus YHR030C, strain SLT2, stronger effect = lower value
0.993 (inactive) and 0.102 (active): locus YJL095W, strain BCK1, stronger effect = lower value

Source: PubChem BioAssay AID1159580 (chemical genetic matrix, 2015)
